In PubChem BioAssay AID1531 (NMMLSC, 2009):
In all, about 290,000 compounds went through this assay and about 3,300 (1.1%) were called active. For the sample, actives were picked, then their nearest neighbours and some compounds at random. A number with no mark means an inactive call. No stated cut-off is given here; in the data, active means binding response below about 67% or above about 130%; inconclusive means no clear call, values can overlap the other calls; inactive means in between.

These compounds were tested against Mitogen-activated protein kinase kinase kinase 2 (Homo sapiens) (UniProt Q9Y2U5) (assay: modulators of MEK5 binding to wildtype MEKK2, primary screen, biochemical, multiplex bead flow cytometry, Alexa488-MEK5 (AID 1531)). Conditions: Alexa488-MEK5 binding to MEKK2 WT, at 10 µM, actives lie on both sides.
With c1ccc(CCNC2CCCCCC2)cc1 the binding response (% of control) was 101%.
Compound c1ccc(CC2CCCCN2)cc1 (stereo not given) has a binding response (% of control) of 107%.
In the case of COC(=O)C1=C(c2cc3ccccc3s2)C[C@@H]2CC[C@H]1N2C(=O)NCc1cccc2ccccc12, the binding response (% of control) is reported as 93%.
COC(=O)N1C(c2ccccc2)C1c1ccccc1 (stereo not given) showed a binding response (% of control) of 101%.
N#Cc1ccc(Cn2cc(C(=O)c3ccco3)c3ccccc32)cc1 was tested, and the binding response (% of control) was 98%.
Work on O=C1NC(=O)N(Cc2ccco2)C(=O)/C1=C\c1cccn1CCOc1ccccc1 yielded a binding response (% of control) of 110%.
Work on Cc1ccc2c(c1)=C/C(=C\c1c(O)[nH]c(=O)[nH]c1=O)C(=O)N=2 yielded a binding response (% of control) of 99%.
O=C1NC(=O)N(CCc2ccc(F)cc2)C(=O)/C1=C/C=C/c1ccccc1 was tested, and the binding response (% of control) was 97%.
O=C(O)COc1ccccc1/C=C1\C(=O)NC(=O)N(CCC2=CCCCC2)C1=O was tested, and the binding response (% of control) was -4% (active).
Compound COC(=O)C1=C(c2cc3ccccc3o2)C[C@@H]2CC[C@H]1N2C(=O)NC1CCCCC1 has a binding response (% of control) of 101%.
In the case of CCCCCCCCCCCCn1ccc(=N)cc1, the binding response (% of control) is reported as 173% (active).
Work on COc1ccc(-n2c(O)c(C(C)=Nc3ccc4c(c3)CCC4)c(=O)[nH]c2=O)cc1 yielded a binding response (% of control) of 99%.
CNCC(O)c1cc(F)c(OCc2ccccc2)c(OCc2ccccc2)c1F (stereo not given) was tested, and the binding response (% of control) was 141% (active).
Compound CCOP(=S)(OCC)C(O)CCCCCn1c(=O)c(F)cn(C2CCCO2)c1=O (stereo not given) has a binding response (% of control) of 106%.
With CN(C)S(=O)(=O)c1cc(C(=O)N2CCC(C(=O)O)(c3ccccc3)CC2)ccc1Cl the binding response (% of control) was 106%.
